Source: the supplement of paper PMC7801607

Each molecule was assayed on Plasmodium berghei ANKA liver stage in HepG2-A16-CD81 (assay: % inhibition of liver stage parasite viability (luciferase); higher = more inhibition). Conditions: 5 µM; 48 h.
Procedure: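 Single-concentration screen of the MMV Pandemic Response Box. P. falciparum NF54 asexual blood stages: pLDH assay, 72 h at 37 °C, 2 and 20 µM, n=2. Stage IV/V gametocytes (NF54): luciferase reporter (NF54-Pfs16-GFP-Luc, 48 h), ATP bioluminescence (24 h) and PrestoBlue (48 h) at 1 and 5 µM, n=1. P. berghei liver stage (luciferase in HepG2-A16-CD81, 48 h post infection) at 5 µM, n=4. All normalised to DMSO and kill controls as % inhibition.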

| Structure (SMILES) | % inhibition of liver stage parasite viability |
| --- | --- |
| N[C@H](CCC(=O)N[C@@H](Cc1c[nH]c2ccccc12)C(=O)O)C(=O)O | 21.3% |
| COc1cc(Cc2cnc(N)nc2N)c2c(c1OC)OC(C1CC1)C=C2 (stereo not given) | 56.5% |
| O=C(Nc1nnc(-c2ccc(Cl)cc2)o1)c1ccc(F)cc1 | 63.4% |
| O=C(Nc1nnc(-c2ccccc2)o1)c1ccc(F)cc1 | 53.8% |
| COc1ccc(COc2cc3oc(=O)c4cc(C(C)O)ccc4c3cc2OC)cc1 (stereo not given) | 8.21% |
| COc1cc(C2C3=C(CC(C)(C)CC3=O)Nc3ccccc3N2C(C)=O)ccc1OCc1ccccc1 (stereo not given) | 25.5% |
| CC(Cc1ccccc1)C(=O)Nc1ccc(Cl)cc1C(=O)O (stereo not given) | 8.73% |
| CC(C)(C)c1cccc(-c2nc3cc(C(=N)N)ccc3[nH]2)c1O | 26.2% |
| CCOC(=O)N1CCN(c2ccc(Cl)cc2)CC1 | 29.3% |
| O=[N+]([O-])c1ccc2c(CCc3c[nH]c4ccccc34)c[nH]c2c1 | -60.7% |
| C[Si]1(C)CCN(Cc2cc(-c3ccc(Cl)cc3)n(-c3ccc(Cl)cc3)n2)CC1 | 33.3% |
| CCN(CC)S(=O)(=O)c1ccc(Cl)c(C(=O)Nc2sc3c(c2C#N)CCCC3)c1 | 69.2% |
| CC(=N)N1CC[C@H](SC2=C(C(=O)O)N3C(=O)[C@@H]([C@@H](C)O)[C@H]3C2)C1 | 5.53% |
| O=C(NN1C(=O)[C@@H]2C3C=CC([C@H]4C[C@@H]34)[C@@H]2C1=O)c1ccc(C(F)(F)F)cc1 | 26.8% |
| C[C@H]1[C@@H](c2cccc(C(F)(F)F)c2)OC(=O)N1C(=O)NCc1cncc2ccccc12 | 63.9% |
| O=C(Nc1ccccc1C(=O)O)c1cccc(Oc2ccccc2)c1 | -3.28% |
| Cc1cc(C)n(O)c(=O)c1 | 15.5% |
| CCOc1ccc(/C=N/NC(=O)C2CC2c2ccc(C(C)(C)C)cc2)cc1OCC (stereo not given) | 11.3% |
| CC1CCc2c(N3CCC(O)CC3)c(F)cc3c(=O)c(C(=O)O)cn1c23 (stereo not given) | 17.1% |
| CCCCc1ccc(-c2nc(C)c(C(=O)OC)s2)cc1 | -103% |

| Structure (SMILES) | % inhibition of liver stage parasite viability |
| --- | --- |
| Nc1nc2c(Cc3cccnc3)c[nH]c2c(=O)[nH]1 | 27.7% |
| COC1CC2CCC(C)C(O)(O2)C(=O)C(=O)N2CCCCC2C(=O)OC(C(C)CC2CCC(OCCO)C(OC)C2)CC(=O)C(C)/C=C(\C)C(O)C(OC)C(=O)C(C)CC(C)/C=C/C=C/C=C/1C (stereo not given) | 0.0625% |
| O=C(/C=C\n1cnc(-c2cc(C(F)(F)F)cc(C(F)(F)F)c2)n1)NNc1ccccn1 | 16.2% |
| O=C(O)COc1cccc2c1CC[C@](O)(COC(=O)N(c1ccccc1)c1ccccc1)C2 | 13.6% |
| O=C(NC1CCCc2c1[nH]c1ccc(Cl)cc21)c1ccccn1 (stereo not given) | 2.22% |
| Clc1ccc(Cn2c(CN3CCCC3)nc3ccccc32)cc1 | 22.9% |
| Clc1ccc(COC(Cn2ccnc2)c2ccc(Cl)cc2Cl)c(Cl)c1 (stereo not given) | 33.2% |
| Fc1ccc2c(/C=C/c3cccnc3)c[nH]c2c1 | -23.8% |
| Cc1c(F)cccc1NC(=O)Nc1ccc(Cl)c(S(=O)(=O)[C@H]2CCCNC2)c1O | 13.1% |
| CC#C[C@]1(O)CC[C@H]2[C@@H]3CCC4=CC(=O)CCC4=C3[C@@H](c3ccc(N(C)C)cc3)C[C@@]21C | 15.2% |
| C[C@H](Cn1cnc2c(N)ncnc21)OCP(=O)(O)O | 9.32% |
| c1ccc(-c2nnc3c4ccccc4c(N4CCNCC4)nn23)cc1 | 7.03% |
| CC(=O)NC[C@H]1CN(c2ccc(N3CCSCC3)c(F)c2)C(=O)O1 | 50.2% |
| CS(=O)(=O)c1ccc(Oc2ccc(Cl)cc2)cc1 | 9.76% |
| Nc1cccc(-c2nc(N)nc(NC3Cc4ccccc4C3)n2)c1 | -38.1% |
| Cc1ccccc1NC(=O)Nc1cccc([N+](=O)[O-])c1 | 6.73% |
| CC(Oc1ccc(Cl)cc1Cl)C(=O)NCc1ccc2c(c1)OCO2 (stereo not given) | 7.01% |
| Nc1cc(-c2nc3ccccc3[nH]2)n[nH]c1=O | 24% |
| Cc1[nH]c2ccccc2c1CC(=O)N[C@@H](Cc1ccccc1)C(=O)N(C)c1ccccc1 | 8.84% |
| Nc1nc(=O)c(Br)c(-c2cccc(Cl)c2)[nH]1 | -7.9% |
